Data on 101 compounds can be found in PubChem BioAssay AID623868 (Vanderbilt High Throughput Screening Facility, 2012).

Each structure is given as a SMILES string. The whole screen tested about 2,100 compounds, of which about 760 (36%) were called active. These entries were drawn from the full list. A number with no mark means an inactive call.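 How the source made its calls: active means thallium-flux fluorescence traces judged by eye to show enhanced or reduced glutamate response, manual score 1 or -1, so both directions (some results past the limit were not filed as active); inactive means the rest, including fluorescent or raised-baseline compounds.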

This experiment is described as follows: non-GIRK thallium flux modulation in mGlu8 cells, confirmation, counter-screen for GIRK activator project, cell-based, HEK-293 rmGlu8, no GIRK (AID 623868).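 Further: extra codes mark interference with 3 for fluorescent and 4 for baseline rise.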 The settings on record: thallium flux fluorescence, at 10 µM, actives lie on both sides, codes: 1 enhancer, -1 blocker, 0 none, thallium stimulus containing EC20 glutamate. In general terms: Counterscreens check selectivity or assay interference.
In the case of `CN(C)CCNc1ncnc2c1cnn2-c1ccc(Cl)cc1`, the manual score is 0.
For `O=C(Cc1cccs1)Nc1cccnc1` the value was 0.
With `Cc1cccc(NC(=O)NC(=S)NC(=O)c2ccccc2)c1`, the manual score is 1 (active).
For the compound `C=C(C)CNC(=S)N/N=C(\C)c1ccc(Cl)s1`, the manual score is 1 (active).
As for `S=c1[nH]nc(-c2ccco2)n1/N=C/c1cccc(Cl)c1Cl`, the figure is 1 (active).
On to `CN(C)Cc1cc(C(C)(C)C)c(O)c(C(C)(C)C)c1`, for which the manual score is 0.
On to `O=S(=O)(c1ccc(Cl)c(F)c1)N1CCC(c2nc(-c3ccncc3)no2)CC1`, for which the manual score was 0.
As for `Cc1ccc(-c2nnc(SCC(=O)Nc3cccc(C(=O)N4CCOCC4)c3)n2C)cc1`, the figure is 0; as for `N=c1n(CCN2CCCCC2)c2ccccc2n1CC(O)COc1ccccc1` (stereo unspecified), 0.
`O=c1c(O)c(-c2cccs2)oc2ccccc12`: the manual score is 3.
For `CC(=O)c1c(C(C)=O)c(C)n(-c2nc(-c3cccs3)c(C)s2)c1C` the value was 0.
As for `O=C(NC(=S)Nc1ccccc1N1CCCC1)c1ccc(-c2cccc([N+](=O)[O-])c2)o1`, the figure is 0.5; as for `COC(=O)c1cc(CSc2nc3ccc(C)cc3[nH]2)oc1C`, -1 (active); as for `COc1cccc2c1OC[C@@H](CO)[C@H]2N(C)C(=O)Nc1ccccc1`, 0.
For `CN=c1scc(-c2cccs2)n1/N=C/c1ccc(O)c(O)c1O`, the manual score is 0.
For the compound `CCN(CC)CCCN1C(=O)c2oc3ccccc3c(=O)c2C1c1cccs1` (stereo unspecified), the manual score is 1 (active).
As for `O=C(NC(=S)Nc1cccc(Cl)c1N1CCCC1)c1ccc(-c2cccc([N+](=O)[O-])c2)o1`, the manual score was 0.
As for `COCCNCCOc1ccccc1-c1ccccc1`, the figure is 0; as for `O=C(NC(=S)Nc1nc2c(ccc3ccccc32)s1)c1cccs1`, 1 (active); as for `O=C(CSc1c[nH]c2ccccc12)NCc1ccc2c(c1)OCO2`, 0.
For `O=C(Nc1ccc(Cl)cc1)NC1CCCCC1Cc1ccco1` (stereo unspecified) the value was 0; for `Cc1ccccc1NC(=S)NC(=O)CCc1ccccc1`, 1 (active).
For `Cc1ccc(/C=N/n2c(COc3ccccc3)n[nH]c2=S)s1` the value was 1 (active); for `COc1ccc(/C=C/C(=O)c2cc(Br)ccc(=O)c2O)cc1`, 1 (active).
`O=C(O)CCC(=O)NC1CCCCCCC1`: the manual score is 0.
For the compound `O=C(NNC(=O)c1cccnc1SCc1cccc([N+](=O)[O-])c1)c1ccccn1`, the manual score was 1 (active).
As to `CC(Cc1cccs1)NC(=O)Nc1ccc(Cl)cc1` (stereo unspecified), the manual score is 0.
Turning to `Cc1ccc(NC(=O)COn2nnc3ccc(S(=O)(=O)N(C)C)cc32)cc1F`, the manual score was 0.
`CN(C)CCCN1C(=O)c2oc3ccccc3c(=O)c2C1c1cccs1` (stereo unspecified): the manual score is 1 (active).
For `Cc1ccc(C)c(NC(=S)N=Nc2c(O)n(C)c3ccc(S(=O)(=O)N4CCOCC4)cc23)c1` the value was 1 (active); for `CC1=NN(C(N)=S)C(=O)C1N=Nc1ccccc1C` (stereo unspecified), 1 (active); for `COC(=O)c1ccc(NC(=S)NC(=O)c2c(Cl)cnn2C)cc1`, 1 (active).
For `COc1cc(/C=C2\S/C(=N/S(=O)(=O)c3ccc(C)cc3)NC2=O)c([N+](=O)[O-])cc1OC` the value was 0; for `S=C(NCc1cccs1)Nc1cccc(Cl)c1`, 0; for `COc1cccc(N2CCN(c3c4c(nc5ncnn35)CCC4)CC2)c1`, 0.
For `Cc1ccsc1/C=N/NC(=O)c1sccc1C`, the manual score was 1 (active).
As for `COc1ccc(CN(CCC#N)C(=S)NC(=O)c2ccccc2)cc1`, the manual score was 1 (active).
For `COc1ccc(C)cc1NC(=O)Nc1ccccc1`, the manual score is 0.
With `CC(C)CNC(=S)NNC(=O)c1csc2c1CCC(C)C2` (stereo unspecified), the manual score was 0.
On to `CCC(NC(=O)c1ccccc1O)c1ccccc1` (stereo unspecified), for which the manual score was 0.
Consider `COc1ccc(-c2c3c([nH]c(=S)c2C#N)CCC3)cc1`, for which the manual score was 1 (active).
For `O=C(Oc1ccccc1)c1cccc(COC(=O)c2cnccn2)c1` the value was -1 (active).
For the compound `O=C(CSCCO)Nc1ccccc1`, the manual score was 0.
As for `CCOC(=O)C1CCCN(C(=O)c2cc(-c3ccccc3)on2)C1` (stereo unspecified), the figure is 0; as for `Cc1ccc2cccc(S(=O)(=O)N3CCN(c4ccccc4F)CC3)c2n1`, 0.
As for `CC12CCC(C(=O)N(CSC(=S)N/N=C\c3ccccc3Cl)C1=O)C2(C)C` (stereo unspecified), the figure is 1 (active); as for `CC(C)Oc1cccc(C(=O)NC(=S)N2CCN(c3ccc(C(F)(F)F)cc3[N+](=O)[O-])CC2)c1`, 1 (active); as for `Clc1cccc(CSc2nnc(-c3ccccn3)n2Cc2ccco2)c1`, -0.5.
As to `CC12CCC(C(=O)N3CCCc4ccccc43)(CC1=O)C2(C)C` (stereo unspecified), the manual score is 0.
With `Cc1ccccc1-c1nc(CN2CCC(C(=O)NCCCN3CC(C)CC(C)C3)CC2)c(C)o1` (stereo unspecified), the manual score is 0.
Turning to `CC(C)N(CCn1c(=S)[nH]c2ccccc2c1=O)C(C)C`, the manual score is 1 (active).
As for `Cc1c(C(=O)O)sc2nc3n(c(=O)c12)CCC(C)CC3` (stereo unspecified), the figure is 0; as for `Nc1c(C(O)(C(F)(F)F)C(F)(F)F)ccc2ccccc12`, 0; as for `CC(C)C(=O)Nc1cccc(NC(=O)c2cc3ccccc3o2)c1`, 0.
For `CCCCCCCCc1nc(=S)[nH][nH]1` the value was 1 (active); for `C/C(=N\O)C(C)NC(=O)c1ccccc1` (stereo unspecified), 0.
For the compound `COC(=O)c1cc(OC)c(OC)cc1NC(=O)Nc1ccc(OC)cc1OC`, the manual score was 0.
As for `CC(C)CC(NS(=O)(=O)c1ccc2c(c1)oc(=O)n2C)C(=O)NC1CCCc2ccccc21` (stereo unspecified), the manual score is 0.
For `O=C(Cc1ccccc1)N/N=C/c1cccn1-c1ccc([N+](=O)[O-])cc1` the value was 0; for `Cc1cccc(N2CCN(C(=O)c3ccc(Cl)c(S(=O)(=O)N4CCc5ccccc5C4)c3)CC2)c1C`, 0; for `Cc1cccc(N=C2NC(=O)/C(=C/C=C/c3ccco3)S2)c1C`, 1 (active).
As for `CCSc1nnc(NC(=O)C(Cc2ccccc2)n2cccc2)s1` (stereo unspecified), the figure is 0.
In the case of `COc1ccc(OC)c(C2C(C(=O)c3cccs3)=C(O)C(=O)N2c2cc(C)on2)c1` (stereo unspecified), the manual score is -1 (active).
On to `O=C(CSc1nc(O)cc(=O)n1-c1ccccc1)N1CCCCC1`, for which the manual score is 2.
For `O=C(CCn1c(=O)oc2ccccc21)N1CCN(c2ccccc2Cl)CC1` the value was 0; for `Cc1ccc(C)c(-n2nnnc2SCC(=O)Nc2cccc(-c3nnc4n3CCCCC4)c2)c1`, 3; for `S=c1nc[nH]c2c1sc1nc(-c3ccccc3)c3c(c12)CCCC3`, 1 (active).
With `CSc1cccc(NC(=O)CN(c2ccc(C)cc2C)S(C)(=O)=O)c1`, the manual score is 0.
For `CN(C)CCCNC(=O)c1ccc(-c2nc(-c3ccc(Cl)cc3)cs2)cc1` the value was 0; for `CSC1=N/C(=C\c2ccc(Br)o2)C(=O)S1`, 0.
For `CC(C)COn1c(=S)[nH]c2ccccc2c1=O` the value was 1 (active); for `O=C(CN1CCN(Cc2ccccc2)CC1)Nc1cccc(C(F)(F)F)c1`, 0.
`CCCCOC(=O)c1ccc(NC(=S)NC(=O)c2c(Cl)cnn2C)cc1`: the manual score was 0.5.
Take `CCOC(=O)c1cc(NC(=O)SCC(=O)O)c(C)nc1C`: the manual score is 0.
Regarding `Cc1ccc(C)c(NC(=S)NNC(=O)c2csc3c2CCCC3)c1`, the manual score is 1 (active).
For `Cc1ccc(-n2[nH]c(C)c(C=Nc3cc(C)ccn3)c2=O)cc1` the value was 1 (active); for `Cc1ccc(NC(=O)CSc2nccn2C)cc1S(=O)(=O)N1CCOCC1`, 0.
For `COC(=O)c1ccc(C)c(NC(=O)CN2C(=O)c3ccccc3S2(=O)=O)c1` the value was 0; for `O=C(CSc1nnc(-c2cccnc2)o1)OC1CCCCC1`, -0.5.
As for `CC(/C=N/NC(=O)c1c(Br)cnn1C)=C\c1ccccc1`, the figure is 0; as for `CCOc1ccccc1C1CC(=O)NC(SCC)=C1C#N` (stereo unspecified), 0; as for `O=C(NC(=S)Nc1nc2c(s1)CCCC2)c1ccccc1`, 0.
Take `S=C(Nc1ccccc1)Nc1cc(Cl)ccc1Oc1ccccc1`: the manual score was 0.
As for `Clc1cccc(-c2ccc(/C=N/n3cnnc3)o2)c1Cl`, the figure is 0; as for `O=C(c1ccc(CS(=O)(=O)c2ccc(Br)cc2)o1)N1CCN(c2ncccn2)CC1`, 0.
For `COc1ccc(-c2nnc3sc(C4CCCCC4)nn23)cc1OC` the value was -0.5.
As for `CC1(C)CC(c2nc(-c3ccc(Br)cc3)cs2)CCS1` (stereo unspecified), the figure is 0.
For the compound `CN(C)CCCOc1ccc(C(C)(C)c2ccccc2)cc1`, the manual score is 0.
For `CCCCn1c(SC(C)C(N)=O)nc2cc(C(=O)OC)ccc2c1=O` (stereo unspecified) the value was 1 (active).
For `Cc1cccc(NC(=S)NNC(=O)c2sccc2C)c1` the value was 1 (active).
For `O=S(=O)(Nc1ccc2nc(C(F)(F)F)[nH]c2c1)c1ccccc1` the value was 0; for `Cc1ccc(C(=O)NC(=S)Nc2ccccc2C(F)(F)F)cc1C`, 1 (active); for `O=C(CSc1nc(CCC2CCCC2)nc2ccccc12)NCc1ccc2c(c1)OCO2`, 0.5.
Regarding `S=C(NCc1ccco1)Nc1ccc(Cl)c(Cl)c1`, the manual score was 0.
For `CCCCOC(=S)NC(=O)c1sc2ccccc2c1Cl` the value was 1 (active); for `O=C(CSc1nc2ccccc2n1CCc1ccccc1)N1CCOCC1`, 0; for `NC(=O)SCC(=O)Nc1ccc(Cl)cc1`, 0.
For `O=S(=O)(Nc1nc(-c2sccc2Cl)cs1)c1cc(Cl)ccc1Cl` the value was 0; for `CCCn1c(=N)c(C(=O)NCc2ccc3c(c2)OCO3)cc2c(=O)n3cccc(C)c3nc21`, 0.
For `CSCSC1=C(C#N)C(c2ccccc2Cl)C(C(C)=O)=C(C)N1` (stereo unspecified) the value was -1 (active).
As for `O=C(COc1ccccc1)NC(=S)Nc1ccc2c3c(cccc13)CC2`, the manual score was 1 (active).
